Reference: PubChem BioAssay AID1578 (Sanford-Burnham Center for Chemical Genomics, 2009)
Where “and” joins values, the source holds several entries; their conditions need not be identical. Identical values can stand only once. The whole screen tested about 290,000 compounds, of which about 3,000 (1%) were called active. The entries come from a sample that favours actives as a whole. A number with no mark means an inactive call. Rule as the data show it: active = inhibition mostly above about 36% (no sharp cut-off); inactive = mostly below about 34%.

assay: inhibition of NOD1-driven NF-kB reporter – cell-based, luminescence, uHTS, primary screen (AID 1578); conditions: NOD1-driven NF-kB luciferase reporter cells, at 4 µM, stronger effect = higher value;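 also: HEK-293T reporter cells stimulated with the NOD1 agonist gamma-tri-DAP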

| SMILES | inhibition |
| --- | --- |
| Cn1nnnc1SCC(=O)N1CCN(C(=O)c2ccco2)CC1 | -32.2% |
| O=C(NCC1CCCO1)c1cc2c([nH]c3ccccc32)c(-c2cccc(Br)c2)n1 (stereo unspecified) | 33.6% |
| COc1ccc(NC(=O)Cc2nnc(SCC(=O)NC3CCCCC3C)n2C)cc1 (stereo unspecified) | 17.2% |
| COc1ccc(-c2cn[nH]c2-c2ccc(OCc3ccc([N+](=O)[O-])cc3)cc2O)cc1 | 91.5% (active) |
| CCC(=O)/C=C1/Sc2ccc(OC)cc2N1CC | 22.6% |
| COCCn1c(C)cc(/C=C2/NC(=O)N(c3ccc(Cl)cc3)C2=O)c1C | -49.9% |
| Cc1cccc(NC(=S)/N=C(\N)Nc2nc(C)c3cc(C)ccc3n2)c1 | 23.1% |
| CCCCn1c(SCC(=O)c2ccccc2)nc2ccsc2c1=O | 21.6% |
| CCc1cc2c(=O)[nH]c(-c3ccccn3)nc2s1 | 112% (active) |
| CCCCc1nn2c(N)c(/C=C3\C=Nc4ccccc43)c(=O)nc2s1 | 79.1% (active) |
| CCOC(=O)c1ccc(NS(=O)C23CC4CC(CC(C4)C2)C3)cc1 (stereo unspecified) | -39.1% |
| Fc1ccc(-c2ccnn2-c2ccccc2)cc1 | -18.4% |
| C=C(CO)C1Cc2cc(C(C)=O)ccc2O1 (stereo unspecified) | -3.8% |
| CCOC(=O)c1c(C)oc2c1C(=O)c1ccccc1C2=O | -38.5% |
| COc1cc(NC(=O)c2ccc([N+](=O)[O-])o2)ccc1NC(=O)c1cccs1 | 9.1% |
| Cc1ccc(NC(=O)CSc2ncnc3ccccc23)cc1S(=O)(=O)N1CCCCCC1 | 31.7% |
| O=C(NCCc1ccco1)C(=O)NCC1OCCCN1S(=O)(=O)c1ccc(F)cc1 (stereo unspecified) | 10.4% |
| CC(C)CCN1CCN(Cc2cccn2-c2nccs2)CC1CCO (stereo unspecified) | -20.1% |
| Cc1cc(C)cc(C(=O)N2CCN=C2SCc2ccc([N+](=O)[O-])cc2)c1 | 41% |
| CCCCNC(=O)Cn1c(-c2ccc(OC)cc2)noc1=O | -2.3% |
| COCCn1c(SCC(=O)Nc2ccc(S(N)(=O)=O)cc2)nc2ccccc21 | -3.5% |
| COc1ccc(/C=C/c2c(-c3ccc(OC)cc3)oc3ccc(-c4ccc(OC)cc4)cc23)cc1 | -16.5% |
| c1ccc(-c2noc(-c3ccc4c(c3)OCO4)n2)nc1 | 64.7% (active) |
| CC(C)Oc1ccc(Cc2n[nH]c(=S)n2Cc2ccccc2)cc1Cl | -44.3% |

| SMILES | inhibition |
| --- | --- |
| COc1ccc(CCNC(=O)c2ccc3ccccc3n2)cc1OC | -14.9% |
| Cc1cccc(C)c1NC(=O)CCCN1C(=O)C(c2ccccc2)Oc2cccnc21 (stereo unspecified) | -12.2% |
| CC1C(=O)N(Cc2ccc(F)cc2)c2ccccc2N1C(=O)c1c(F)cccc1F (stereo unspecified) | 43.5% (active) |
| Clc1ccc(CN2CCC(Cc3ccccc3)CC2)cc1 | -18.7% |
| CC1(C)Oc2nc3ccccc3n2/C1=C\C#N | 42% (active) |
| COc1cccc(NC(=O)C2CCN(S(=O)(=O)c3ccc4c(c3)CC(C)N4C(C)=O)CC2)c1 (stereo unspecified) | -22.9% |
| CC1CC(NC(=O)Cc2ccc(Br)cc2)CC(C)(C)C1 (stereo unspecified) | -9.8% |
| CCN(Cc1ccncc1)Cc1nc(CC2CC2)no1 | -8.9% |
| CCCCN(CC)S(=O)(=O)c1c(C)[nH]c(=O)[nH]c1=O | -34.4% |
| COc1ccc(/C=C/c2ccc3cccc(O)c3n2)c(OC)c1OC | 16.5% |
| COc1cccc(/C=N/Nc2nc(N3CCCC3)nc(N3CCCC3)n2)c1O | 29.2% |
| Cc1cc(OCC(=O)Nc2ccncc2)ccc1Cl | 27.1% |
| O=C(Nc1ccccc1)Nc1cc(OCC(F)(F)F)cc(OCC(F)(F)F)c1 | -5.2% |
| CCN(C(=O)COC(=O)/C=C/c1cccc([N+](=O)[O-])c1)c1ccccc1 | -31.8% |
| O=C(NC(CC(=O)N1CCN(c2ccc([N+](=O)[O-])cc2)CC1)c1ccccc1)c1ccccc1Cl (stereo unspecified) | -5.6% |
| N#CC(C#N)=C1C=CC=CN1/C(=C\c1ccco1)C(=O)c1ccccc1 | -25.3% |
| Nc1ccccc1Nc1ccccc1 | 48.8% |
| Cc1nc(-c2ccccc2)sc1C1(C)CC(c2c(Cl)cccc2Cl)=NO1 (stereo unspecified) | 10.1% |
| Cc1ccc(COc2ccsc2C(=O)NNC(N)=S)cc1 | -29.4% |
| COC(=O)c1scc(C)c1NC(=O)c1ccc(Cl)cc1 | -13.3% |
| Cc1cccc(N=Nc2ccc(O)c3ncccc23)c1 | 108% (active) |
| CS(=O)(=O)c1nc(-c2ccc(F)cc2)cc(C(F)(F)F)n1 | 103% (active) |
| CCO[C@H]1OC(C(=O)N2CCCCCCC2)=C[C@@H](C)[C@@H]1CCCO | 40% (active) |
| Nc1nc(=S)[nH]c2c1C1(CCCCC1)Cc1ccccc1-2 | -16.2% |

| SMILES | inhibition |
| --- | --- |
| c1csc(-c2csc3ncnc(NCCCN4CCOCC4)c23)c1 | 30.7% |
| O=c1oc2ccccc2cc1-c1ccc(O)cc1 | 54.1% |
| CC(NC(=O)/C(=C\c1ccco1)NC(=O)c1ccco1)C(=O)O (stereo unspecified) | -6.1% |
| Cc1ccc(CNS(=O)(=O)c2ccc3c(c2)NC(=O)C(C)S3)cc1 (stereo unspecified) | 16.1% |
| Cc1cc(=O)[nH]c(N/N=C/c2ccc(-c3ccc(F)cc3)o2)n1 | -56.3% |
| Cc1ccc(S(=O)(=O)NC(C)(C)CSc2nnc(N)s2)cc1 | -25.5% |
| CN(C)CCNC(=O)/C(=C/c1ccc(-c2ccc(Cl)cc2)o1)NC(=O)c1ccccc1 | -19.3% |
| COc1ccc(Cl)cc1NC(=O)N(C)Cc1c(C)nn(C)c1C | -24.6% |
| S=c1nc(-c2ccccc2)[nH]c2ccccc12 | -26.9% |
| Cc1ccc(NC2=CC(=O)CC(c3ccc(Cl)cc3)C2)cc1 (stereo unspecified) | -10.3% |
| O=C(CCCCn1c(=O)[nH]c2ccccc2c1=O)NCCC1=CCCCC1 | -3.1% |
| O=C(CCl)NC1CCCc2ccccc21 (stereo unspecified) | 59% (active) |
| Cc1cc(C)c(S(C)(=O)=O)c(S(=O)(=O)c2ccc(Cl)cc2)n1 | -33.9% |
| CCOc1ccc(-c2c(C(=O)N/N=C/c3ccco3)nnn2-c2nonc2N)cc1 | -7.1% |
| O=C(c1ccc(Cl)cc1)N1CCN(CCc2ccccn2)CC1 | -13% |
| COc1ccccc1CNC(=O)c1ccccc1OC | -29.5% |
| COc1ccccc1NC(=O)/C=C/c1ccc(OC)c(S(=O)(=O)N2CCOCC2)c1 | -9.3% |
| CC(C)(C)NC(=O)C1CCN(S(=O)(=O)c2cccc(C(F)(F)F)c2)CC1 | -13.7% |
| N#C/C(=C(/O)c1cc2ccccc2o1)c1nc2ccccc2s1 | 65.8% (active) |
| C=CCN1C(=O)N/C(=C/c2ccc(C)o2)C1=O | -35.1% |
| CCc1c(C)nc(Nc2nc(C)c3ccc(OC)cc3n2)[nH]c1=O | -7.1% |
| Cc1ccc(NC(=S)N=Nc2c(O)[nH]c3ccccc23)cc1 | 50.7% (active) |
| O=C(NCc1ccco1)Nc1ccc(OC(F)(F)F)cc1 | -6.5% |
| CN(C)C(=O)Nc1ccccc1CC[N+](=O)[O-] | -28.5% |

| SMILES | inhibition |
| --- | --- |
| CS(=O)(=O)c1nc2ccccc2n1Cc1ccccc1 | 13.9% |
| Cc1[nH]n(-c2ccccc2)c(=O)c1C(=O)c1ccccc1 | -3.5% |
| COc1ccc(CC(=O)N2CCN(c3cccc(C)c3C)CC2)cc1 | -24.5% |
| CC(C)N1C/C(=C/c2ccsc2)C(=O)/C(=C/c2ccsc2)C1 | 80.5% (active) |
| C=C1C(=O)O[C@H]2[C@H]1[C@@H](O)CC(=C)[C@@H]1CC(=O)[C@@H](C)[C@H]21 | 9.7% |
| CC1Cc2ccccc2N1CC(=O)Nc1ccc(S(=O)(=O)N(C)C)cc1 (stereo unspecified) | -7.7% |
| Cc1ccc(C)c2c1sc(=NC(=O)CN1C(=O)CCC1=O)n2C | 1.3% |
| Cc1nn(Cc2ccc(F)cc2)c2sc(C(=O)Nc3ccc(N4CCOCC4)cc3N3CCOCC3)cc12 | -10.3% |
| COc1cc(/C=C/C(=O)N2CCOCC2)ccc1OCc1ccccc1 | -102% |
| Cc1ccc(N/N=C(\C#N)C(=O)c2ccsc2)cc1 | -5.4% |
| O=C(NCCCCCCNC(=O)OC1CCS(=O)(=O)C1)OC1CCS(=O)(=O)C1 (stereo unspecified) | 9.3% |
| Cc1ccc(C(=O)Nc2cc3ccccc3oc2=O)cc1 | 85.5% (active) |
| O=C(Nc1cccc(Cn2cccn2)c1)c1cc2c(s1)CCCC2 | 34.5% (active) |
| Cc1cc(C(=O)N2CCN(Cc3ccccc3)CC2)ccc1[N+](=O)[O-] | 0.5% |
| CCOC(=O)C1=C(CC)Nc2ccccc2N=C1NC(=O)CCNC(C)=O | -28.2% |
| COCC1CCN(C(=O)c2cc(COc3ccc(OC)c4ccccc34)on2)C1 (stereo unspecified) | -73.2% |
| CC(=O)[C@H]1CC[C@H]2[C@@H]3CCC4=CC(=O)CC[C@]4(C)[C@H]3CC[C@]12C | 5.4% and -4.1% |
| NNC(=O)CCN1CCN(Cc2ccccc2)CC1 | 45.4% (active) |
| COc1ccc2c(c1)C=C(CN1CCC(CO)(CCc3ccccc3)CC1)CO2 | -10% |
| Cc1ccc(O)c(Nc2c3ccccc3nc3ccccc23)c1 | 12.5% |
| O=C1CCCN1CCC(=O)N1CCCC(Nc2ccc(F)c(F)c2)C1 (stereo unspecified) | -39.2% |
| CC1CN(CCc2ccccc2)c2nc3c(c(=O)n(C)c(=O)n3C)n2C1 (stereo unspecified) | -12.5% |
| COc1ccc(-c2nc(CN3CCC(C(=O)N4CCOCC4)CC3)c(C)o2)cc1OC | -6.6% |
| CCn1c(SCC(=O)N/N=C(\C)c2ccncc2)nnc1-c1ccccc1 | 58.5% (active) |
